Screens (PubChem)
ELG1 repair inh = qHTS screen for small molecules that inhibit ELG1-dependent DNA repair in human embryonic kidney (HEK293T) cells expressing luciferase-tagged ELG1 | HEK293T ELG1-luciferase reporter, luminescence, 16 h; DNA damage induced by 5-fluorouridine | Potency, µM (highest dose often 46.1 µM), inactives show top-dose activity change, negative = inhibition, hits mostly inhibitors | 330,000 tested, 2.3% active | AID 504467, 2011; note: potency is the fitted concentration of half-maximal effect; nearly all actives have a fitted effect of over 55% in size
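Luminescence from the luciferase reporter, measured 30 min after ONE-Glo reagent at room temperature, was the read-out. Beforehand, 2,000 cells per well were exposed for 16 hr at 37 °C to 5-fluorouridine together with compound or vehicle.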
IL-1B inflam inh = qHTS for Inhibitors of Inflammasome Signaling: IL-1-beta AlphaLISA Primary Screen; THP-1 LPS/ATP IL-1B secretion, AlphaLISA, 16 h; stronger effect = lower value; activity change, % at 57.5 µM; 360,000 tested, 4.7% active; AID 743279, 2014; in the data active = activity change below about -50%; inconclusive = mostly about -30% to -49%
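THP-1 cells pretreated 1 hr with compounds (up to 57.5 uM final), then stimulated with LPS (250 ng/mL final) plus ATP (1.25 mM final); secreted IL-1B measured by AlphaLISA after 16 hr, decreased signal indicating inhibition.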
TDP1 block = qHTS Assay for Inhibitors of Tyrosyl-DNA Phosphodiesterase (TDP1); Tyrosyl-DNA phosphodiesterase 1 (Homo sapiens), Q9NUW8; recombinant TDP1, AlphaScreen DNA substrate cleavage; Potency, µM (titrated, usually from 130 µM), without a hit: at the highest dose activity change, negative = inhibition, most hits filed as inhibitors; 350,000 tested, 0.28% active; note: potency is the fitted concentration of half-maximal effect; nearly all actives have a fitted effect of over 40% in size
Target sequence (Q9NUW8 whole entry, looked up): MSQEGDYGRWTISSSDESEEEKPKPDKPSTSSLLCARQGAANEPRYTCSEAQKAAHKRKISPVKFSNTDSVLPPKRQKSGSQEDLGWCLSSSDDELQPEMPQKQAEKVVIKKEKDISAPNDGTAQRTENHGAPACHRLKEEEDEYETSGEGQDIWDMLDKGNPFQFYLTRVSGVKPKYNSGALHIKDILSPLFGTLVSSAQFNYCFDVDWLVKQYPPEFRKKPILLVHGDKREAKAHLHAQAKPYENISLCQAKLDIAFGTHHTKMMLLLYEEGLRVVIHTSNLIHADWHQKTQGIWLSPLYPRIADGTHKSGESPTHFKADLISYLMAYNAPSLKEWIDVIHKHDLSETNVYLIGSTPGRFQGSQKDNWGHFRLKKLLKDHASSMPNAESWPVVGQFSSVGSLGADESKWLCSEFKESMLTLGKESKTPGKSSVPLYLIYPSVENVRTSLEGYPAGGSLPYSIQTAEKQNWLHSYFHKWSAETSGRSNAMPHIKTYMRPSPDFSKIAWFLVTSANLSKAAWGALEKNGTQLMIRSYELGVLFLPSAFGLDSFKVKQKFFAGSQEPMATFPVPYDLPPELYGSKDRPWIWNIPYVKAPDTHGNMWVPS
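Steps: enzyme plus compound, 15 min RT; add biotin/phosphotyrosine-FITC oligonucleotide (15 nM final), react 5 min; add donor/acceptor beads (10 ug/ml final), 10 min; read AlphaScreen. Tdp1 at 1 nM final.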
DT40 TDP1 no CPT = qHTS for Inhibitors of human tyrosyl-DNA phosphodiesterase 1 (TDP1): qHTS in cells in absence of CPT. AID 686978, 2013. DT40 Tdp1-/- hTDP1 cells, no CPT, ATP luminescence, 48 h. 420,000 tested, 15% active. Potency, µM (highest dose often 46.2 µM), for the others: at the highest dose activity change, negative = growth inhibition, actives largely listed as inhibitors; note: potency is the fitted concentration of half-maximal effect; nearly all actives have a fitted effect of over 55% in size
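No-CPT arm: Tdp1-/-;hTDP1 DT40 cells (400/well) plus compounds, incubated ≥48 hr at 37 °C. Readout CellTiter-Glo luminescence.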
Giardia kill = Small Molecules that selectively kill Giardia lamblia: qHTS; Giardia lamblia trophozoite viability; activity change, % at 7.66 µM, hits read low; 340,000 tested, 0.15% active; in the data active = activity change below about -80%; inconclusive = between about -30% and that limit;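 note: parasites exposed to compound for two days anaerobically before the ATP read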
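Luminescent ATP signal served as the viability read-out, measured 15-30 min after adding ATP detection reagent to trophozoites that had been incubated with compounds for 48 hrs at 37 deg C anaerobically at 100 cells/well.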
DT40 TDP1 CPT = qHTS for Inhibitors of human tyrosyl-DNA phosphodiesterase 1 (TDP1): qHTS in cells in presence of CPT; chicken DT40 Tdp1-/-;hTDP1 cells + 20 nM CPT, ATP luminescence, 48 h; Potency, µM (doses to about 46.2 µM), without a hit: at the highest dose activity change, negative = growth inhibition, hits mostly inhibitors; 420,000 tested, 12% active; note: potency is the fitted concentration of half-maximal effect; nearly all actives have a fitted effect of over 55% in size
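Chicken DT40 Tdp1-/- cells complemented with human TDP1, 400 cells/well, exposed to compounds plus 20 nM camptothecin for at least 48 h at 37 C; viability read as ATP content by CellTiter-Glo luminescence.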
* = called active by the depositor; ? = inconclusive; · = no result shown; [ ] = dose if it differs, or a comment. Compounds with a hit are over-represented: about 19% of the library has one in this group of screens. Unless noted, calls come from the whole dose curve; as a rule, active = well fitted curve in the direction sought with a large enough effect; inconclusive = small, poorly fitted or top-dose-only effect, or another doubt; inactive = no such curve, though single readings can be large; an effect the other way counts as inactive or inconclusive. % is set by controls: 0 for no effect and ±100 for the full control effect.

SMILES | ELG1 repair inh | IL-1B inflam inh | TDP1 block | DT40 TDP1 no CPT | Giardia kill | DT40 TDP1 CPT
Cc1c(OCC(=O)NC2CCN(Cc3ccccc3)CC2)ccc2c3c(c(=O)oc12)CCC3 | -0.9% | -22.5 | 1.4% | ? | 7.5 | 16.4µM*
C#CCOCCOCCOCCNc1nc(N2CCN(C(=O)CCCCCCCCCCNC(=O)[C@H]([C@@H](C)CC)n3cc(CCCCCN)nn3)CC2)nc(N2CCN(C(=O)CCCCCCCCCCNC(=O)[C@H]([C@@H](C)CC)n3cc(CCCCN=C(N)N)nn3)CC2)n1 | ? | · | 14.5% | · | · | ·
COc1cc(C(=O)CSc2nccn2C)cc(OC)c1OC | 0.0% | 14.6 | -3.9% | -16.1% | -1.0 | 19.4%
COc1cc(OC)c(NC(=O)CCNC(=O)Cn2cnc3ccccc3c2=O)cc1Cl | 0.1% | -1.4 | 3.9% | ? | 4.1 | 18.4µM*
N#Cc1cc([N+](=O)[O-])ccc1NCCN1CCOCC1 | -5.0% | -3.9 | 2.7% | 2.4% | 7.4 | 11.1%
CCCNC(=O)C(Cc1ccc(Cl)cc1)NC(=O)c1ccc(C#N)cc1 (centres undefined) | 11.2% | 14.1 | -0.9% | ? | 6.8 | -3.1%
COc1ccccc1-c1cc2nc(-c3ccccc3)cc(N3CCN(C(=O)c4ccco4)CC3)n2n1 | · | 13.8 | · | 6.51µM* | · | 11.6µM*
CCCNC(=O)C1(C)CCN(Cc2cc(C(F)(F)F)ccc2Cl)C1 (centres undefined) | · | 40.2 | · | 14.6µM* | · | 23.1µM*
COCCNC(=O)C1CCCN(C(=O)c2ccc(F)c(C)c2)CC1 (centres undefined) | · | -18.2 | · | 0.7% | · | -12.2%
CCOc1ccc(CN2CCc3nc(N4CCN(c5ccccn5)CC4)ncc3C2)cc1OC | · | · | -6.2% | 23.1µM* | · | 23.1µM*
CCCOc1ccc(OC(=O)c2c(-c3ccccc3Cl)noc2C)cc1 | · | · | -5.2% | -13.9% | · | -11.1%
Cc1noc(C)c1C(=O)N(CC(C)C)c1nc2ccccc2s1 | -4.6% | 14.7 | -6.9% | ? | 4.4 | ?
c1ccc2c(N3CCCCC3)ncnc2c1 | ? | 27.2 | 4.7% | 20.6µM* | 11.4 | ?
O=C(N/N=C/c1ccc(-c2ccc([N+](=O)[O-])cc2)o1)C(O)c1ccccc1 (centres undefined) | ? | -248.5* | 4.4% | ? | 51.4 | ?
CC(C)Sc1nc2ccccc2c(=O)[nH]1 | -4.5% | ? | -3.3% | -2.0% | -1.4 | -29.2%
O=C(Nc1ccc(OCc2ccccc2)cc1)c1ccccc1 | ? | -15.8 | 10.7% | -0.6% | 11.3 | 18.5%
C#CCOCCOCCOCCNc1nc(N2CCN(C(=O)CCCCCCCCCCNC(=O)[C@H](CO)n3cc(CCCSC)nn3)CC2)nc(N2CCN(C(=O)CCCCCCCCCCNC(=O)[C@H](CCCCN)n3cc(CCO)nn3)CC2)n1 | ? | -60.9* | 8.5% | ? | -3.9 | ?
C=CCn1c(SCC(=O)NC(N)=O)nnc1-c1cc2c(s1)CCC(CC)C2 (centres undefined) | 0.7% | -21.3 | -0.6% | ? | -0.2 | -17.5%
COc1cccc(CNC(=O)c2c(C)oc3ncnc(N4CCOCC4)c23)c1 | · | · | 5.3% | -0.6% | · | 13.7%
Nc1ncnc2c1ncn2C1O[C@H](CO)[C@@H](O)[C@@H]1O (some centres undefined) | 3.5% | 16.1 | · | 0.206µM* | ? | 0.461µM*
Cc1ccc(SCCCCN2CCNCC2)cc1 | ? | -0.8 | 0.0% | ? | 12.9 | 20.6µM*
CC(C)n1c(O)c(N=NC(=O)Cc2csc(N3CCOCC3)n2)c2ccccc21 | ? | 8.0 | 7.5% | ? | -21.9 | ?
COc1ccc(C(CCN2CCOCC2)c2c(O)cc(OC)cc2OC)cc1 (centres undefined) | -1.0% | -5.1 | 8.5% | ? | 9.6 | ?
COc1ccc(CC(=O)OCC(=O)Nc2cccc(C(C)=O)c2)cc1OC | -0.2% | 20.0 | -5.7% | -0.2% | 17.6 | -3.8%
CC(=O)c1ccccc1C(=O)N1CCCC(N2CCN(Cc3ccc4c(c3)OCO4)CC2)C1 (centres undefined) | 8.2% | 4.3 | 2.1% | -20.4% | 0.8 | -7.1%
SMILES | ELG1 repair inh | IL-1B inflam inh | TDP1 block | DT40 TDP1 no CPT | Giardia kill | DT40 TDP1 CPT
Cc1ccc(Nc2cc(C)nc3nc(C)nn23)cc1 | -0.4% | -19.6 | 6.6% | -3.9% | 10.2 | -0.2%
O=C(CSc1nnc(SCc2ccc(Cl)cc2)s1)c1ccc2c(c1)OCO2 | 11.7% | -5.6 | -5.3% | 2.0% | 16.4 | -3.6%
CCOc1ccccc1N1CCN(C(=O)c2ccc(Cl)c(S(=O)(=O)N3CCCCC3)c2)CC1 | 23.1µM* | ? | 5.8% | ? | -7.5 | ?
CCOc1cccc(/C=N/NC(=S)Nc2ccccc2[N+](=O)[O-])c1O | ? | 147.4 | 7.4% | 8.2µM* | 14.5 | 9.2µM*
COc1ccc(NC2=Nc3cccc4cccc2c34)cc1OC | -0.9% | ? | 7.0% | 25.9µM* | 10.2 | 23.1µM*
Cc1ccccc1NCC(=O)Nc1cc(S(=O)(=O)N2CCCCC2)ccc1C | -12.1% | -24.7 | 2.2% | 20.6µM* | 4.0 | ?
Cc1cccc(Nc2cc(C)nc3ccccc23)c1 | -3.1% | -91.5* | 1.5% | ? | -6.0 | -0.7%
CCOC(=O)N1CCN(C(=O)c2cc(COc3ccc(F)cc3F)on2)CC1 | ? | 7.7 | 3.1% | ? | -7.2 | ?
COc1ccc(Cl)cc1NC(=O)C1CCCN(c2ncnc3onc(C)c23)C1 (centres undefined) | · | · | 4.2% | 23.1µM* | · | 18.4µM*
O=c1[nH]nc(Cc2ncc(C(F)(F)F)cc2Cl)c2ccccc12 | -7.7% | 52.7 | · | 16.4µM* | -6.4 | ?
COc1ccc(C2CC(=O)c3cc(-c4nc(-c5cccc([N+](=O)[O-])c5)cs4)c(=O)n(-c4ccccc4C)c3C2)cc1 (centres undefined) | · | · | 2.7% | -12.5% | · | -29.4%
CCn1c(CC(=O)Nc2ccc(C)cc2)n[nH]c1=S | -4.0% | 3.1 | · | -19.1% | 8.2 | 4.9%
C=COCCCNc1ncnc2sc(-c3ccccc3)cc12 | ? | -9.5 | · | 14.6µM* | 29.2 | 16.4µM*
COc1cc(N(C)C)ccc1C=c1c2ccccc2n2c1cc(-c1ccccc1)[n+]2C | · | -99.7* | · | 0.366µM* | -26.9 | 0.517µM*
Cc1ccc(F)cc1CNC(=O)c1sc2ncnc(NCC3CCCO3)c2c1C (centres undefined) | · | · | · | -25.8% | · | 2.7%
